Results from article PMC5540273 (PLoS ONE, 2017).

Experiments:
Settings in all cases: concentration: 1 μM, replicates: in singlicate; n = 1
[1] = test system: TIE1
[2] = test system: T1, TIE2
T1 construct: gene TEK

[3] = test system: TLK1
[4] = test system: TLK2
[5] = test system: TNIK
[6] = test system: TNK1
[7] = test system: TNK2
[8] = test system: TNNI3K
[9] = test system: T2, TRKA
T2 construct: gene NTRK1

[10] = test system: TRKB
[11] = test system: T3, TRKC
T3 construct: gene NTRK3

[12] = test system: TRPM6
[13] = test system: TSSK1B
[14] = test system: TSSK3
[15] = test system: TTK
[16] = test system: TXK
[17] = test system: TYK2(JH1domain-catalytic)
[18] = test system: TYK2(JH2domain-pseudokinase)
[19] = test system: TYRO3
[20] = test system: ULK1
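Also: KINOMEscan kinase panel screen.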

| SMILES | %Inh [1] [%] | %Inh [2] [%] | %Inh [3] [%] | %Inh [4] [%] | %Inh [5] [%] | %Inh [6] [%] | %Inh [7] [%] | %Inh [8] [%] | %Inh [9] [%] | %Inh [10] [%] | %Inh [11] [%] | %Inh [12] [%] | %Inh [13] [%] | %Inh [14] [%] | %Inh [15] [%] | %Inh [16] [%] | %Inh [17] [%] | %Inh [18] [%] | %Inh [19] [%] | %Inh [20] [%] |
| --- | --- | --- | --- | --- | --- | --- | --- | --- | --- | --- | --- | --- | --- | --- | --- | --- | --- | --- | --- | --- |
| COC(=O)c1c(-c2ccccc2)c2cc(Cl)ccc2c(=O)n1Cc1ccc(S(C)(=O)=O)cc1 | 4 | 0 | 19 | 0 | 4 | 0 | 0 | 19 | 0 | 0 | 17 | 0 | 0 | 0 | 7 | 0 | 0 | 2 | 0 | 0 |
| CN1c2ccc(-c3ccc(C(=O)NCCO)cc3)cc2-c2[nH]ncc2S1(=O)=O | 0 | 3 | 22 | 30 | 43 | 52 | 10 | 3 | 0 | 0 | 0 | 2 | 0 | 0 | 10 | 0 | 51 | 89 | 25 | 0 |
| COc1ccc(Nc2nccc(N3CCC(NC(=O)Nc4ccc5c(c4)OCO5)C3)n2)cc1 (centres unmarked) [GSK1379745] | 19 | 0 | 18 | 0 | 1 | 0 | 14 | 11 | 64 | 41 | 51 | 0 | 0 | 31 | 0 | 3 | 45 | 15 | 0 | 9 |
| O=c1cc(N2CCOCC2)nc2n(Cc3cccc(Cl)c3)ccn12 [GSK2296823] | 16 | 0 | 0 | 0 | 0 | 0 | 28 | 1 | 0 | 0 | 0 | 11 | 0 | 3 | 9 | 18 | 14 | 7 | 9 | 16 |
| COc1ccc(Nc2nccc(N3CCC(NC(=O)c4cccc(NC(C)=O)c4)C3)n2)cc1 (centres unmarked) [GSK1379732] | 0 | 0 | 0 | 0 | 0 | 0 | 7 | 7 | 37 | 40 | 43 | 0 | 14 | 11 | 8 | 5 | 36 | 30 | 0 | 0 |
| Oc1ccc2ncnc(Nc3ccc(OCc4ccccc4)cc3)c2c1 [GI262866] | 19 | 0 | 0 | 0 | 0 | 0 | 4 | 77 | 0 | 0 | 0 | 0 | 0 | 18 | 13 | 37 | 19 | 0 | 0 | 14 |
| c1ccc(-c2ccc3c(-c4ccnc(Nc5ccc6c(c5)OCCO6)n4)cnn3n2)cc1 [GW818941] | 22 | 8 | 0 | 0 | 1 | 0 | 12 | 17 | 34 | 0 | 0 | 25 | 32 | 18 | 36 | 13 | 8 | 5 | 0 | 15 |
| O=C(Nc1ccccc1)Nc1ccc(Oc2ccc3nccn3n2)cc1 | 13 | 46 | 0 | 0 | 0 | 43 | 10 | 82 | 0 | 0 | 0 | 0 | 1 | 0 | 0 | 12 | 0 | 0 | 19 | 0 |
| C[C@H]1CC[C@@H](C(=O)Nc2ccccc2)CN1c1cc(-c2ccc3c(N)n[nH]c3c2)nc(N)n1 [GSK2283293] | 26 | 0 | 4 | 0 | 0 | 0 | 17 | 0 | 0 | 0 | 11 | 8 | 9 | 12 | 20 | 0 | 0 | 27 | 0 | 0 |
| CNc1nccc(-c2c(-c3ccc(F)cc3)ncn2C2CCN(C)CC2)n1 [SB-222903] | 0 | 0 | 0 | 0 | 21 | 25 | 0 | 0 | 20 | 0 | 0 | 0 | 0 | 0 | 23 | 0 | 0 | 0 | 0 | 0 |
| FC(F)(F)c1ccc(-c2cc(-c3c[nH]nc3-c3ccccn3)ccn2)cc1 [GW599550] | 4 | 0 | 11 | 11 | 78 | 0 | 16 | 0 | 0 | 0 | 14 | 38 | 13 | 7 | 0 | 0 | 20 | 21 | 0 | 0 |
| Clc1ccc(-c2cc(-c3c[nH]nc3-c3ccccn3)ccn2)cc1 [GW681251] | 33 | 0 | 0 | 0 | 80 | 0 | 0 | 17 | 0 | 0 | 100 | 0 | 13 | 16 | 17 | 0 | 3 | 0 | 0 | 0 |
| CC(C)(C)OC(=O)NC1CCCN(c2cc(-c3ccc4c(N)n[nH]c4c3)nc(N)n2)C1 (centres unmarked) [GSK2286096] | 0 | 0 | 0 | 0 | 0 | 10 | 13 | 6 | 0 | 0 | 0 | 39 | 0 | 96.5 | 0 | 0 | 66 | 0 | 0 | 1 |
| CC(C)(C)c1ccc(-n2cnc3c(N)ncnc32)cc1 [SKF-97263] | 14 | 0 | 0 | 0 | 0 | 5 | 10 | 12 | 18 | 0 | 0 | 34 | 16 | 13 | 15 | 16 | 6 | 41 | 0 | 24 |
| CC(C)N1CCC(n2cnc(-c3ccc(F)cc3)c2-c2ccnc(N)n2)CC1 [SB-223132] | 0 | 96.9 | 5 | 0 | 11 | 3 | 0 | 4 | 0 | 0 | 0 | 0 | 0 | 0 | 14 | 21 | 0 | 2 | 0 | 0 |
| Cc1ccc(O)cc1Nc1cc(C(F)(F)F)nc2ccc(-c3ccncc3)cc12 [GW630823] | 0 | 3 | 21 | 0 | 1 | 0 | 17 | 14 | 0 | 0 | 0 | 0 | 0 | 0 | 3 | 10 | 0 | 0 | 36 | 0 |
